HepG2 viability – HepG2 cytotoxicity, counter-screen for TGF-b inhibitors; 410,000 tested, 0.76% active; Potency, µM (series often up to 46.1 µM), inactives show at the highest dose activity change, negative = cytotoxicity, usual class: cytotoxic; HepG2 CAGA-GFP viability, ATP luminescence, 18 h; further: potency means the concentration at half of the fitted maximal effect
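HepG2 CAGA-GFP cells (1000/well, DMEM with 1% FBS) received compound, then TGF-beta at 500 pg/mL final, and were incubated 18 hours at 37 degrees C. Viability was read by CellTiter-Glo luminescence. Media-only wells were set as complete cell-killing and DMSO as no toxicity.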
IL-1B inflam inh – inflammasome signaling inhibition, IL-1 beta readout. AID 743279. activity change, % at 57.5 µM. 360,000 tested, 4.7% active. THP-1 LPS/ATP IL-1B secretion, AlphaLISA, 16 h; hits give low values; in the data active means activity change below about -50%; inconclusive means mostly about -30% to -49%; further: on the % scale 0 is the no-effect control and ±100 the full control effect
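Secreted IL-1B measured by AlphaLISA bead assay after 16 h compound exposure of THP-1 cells; compounds (final up to 57.5 uM) added 1 h before LPS (250 ng/mL) and ATP (1.25 mM) stimulation; lower signal means less secretion.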
TGFb inhibitor – inhibitors of TGF-b signaling | HepG2 CAGA-GFP TGF-b/SMAD3 reporter, GFP fluorescence, 18 h; TGF-beta stimulated, 500 pg/mL final | Potency, µM (series often up to 46.1 µM), inactives show top-dose activity, negative = inhibition, actives largely listed as inhibitors | 410,000 tested, 1.2% active | AID 588855; further: potency means the concentration at half of the fitted maximal effect; on the % scale 0 is the no-effect control and ±100 the full control effect; nearly all actives have a fitted effect of over 65% in size
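Read-out: total well GFP (ex488/em500-530) summed from mean per-cell fluorescence. Cells: HEPG2 CAGA-GFP, 1% FBS DMEM, 18 h at 37 degrees C with 500 pg/mL final TGF-beta. Unstimulated wells served as the full-inhibition control; stimulated DMSO wells = 0%.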
TDP1 cell CPT – DT40-hTDP1 cell growth loss with CPT. 420,000 tested, 12% active. chicken DT40 Tdp1-/-;hTDP1 cells + 20 nM CPT, ATP luminescence, 48 h. Potency, µM (highest dose often 46.2 µM), inactives show top-dose activity change, negative = growth inhibition, hits mostly inhibitors; further: potency means the concentration at half of the fitted maximal effect; on the % scale 0 is the no-effect control and ±100 the full control effect; nearly all actives have a fitted effect of over 55% in size
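Chicken DT40 Tdp1-/- cells stably complemented with human TDP1 were seeded at 400 cells/well in medium containing 20 nM camptothecin, exposed to pin-transferred compounds, and grown at 37 °C for at least 48 hr. Viability was read as ATP luminescence.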
TDP1 cell noCPT – qHTS for Inhibitors of human tyrosyl-DNA phosphodiesterase 1 (TDP1): qHTS in cells in absence of CPT; DT40 Tdp1-/- hTDP1 cells, no CPT, ATP luminescence, 48 h; Potency, µM (doses to about 46.2 µM), for inactives: at the highest dose activity change, negative = growth inhibition, actives largely listed as inhibitors; 420,000 tested, 15% active; further: potency means the concentration at half of the fitted maximal effect; on the % scale 0 is the no-effect control and ±100 the full control effect; nearly all actives have a fitted effect of over 55% in size
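Stably hTDP1-transfected Tdp1-null chicken DT40 cells were treated with library compounds minus camptothecin and grown for at least 48 hr at 37 °C, after which cellular ATP was quantified by luminescence.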
TDP1 inh – inhibitors of human tyrosyl-DNA phosphodiesterase TDP1 | recombinant TDP1, AlphaScreen DNA substrate cleavage | Q9NUW8 | Potency, µM (top dose mostly 130 µM), for inactives: at the top dose activity change, negative = inhibition, usual class: inhibitors | 350,000 tested, 0.28% active; further: potency means the concentration at half of the fitted maximal effect; on the % scale 0 is the no-effect control and ±100 the full control effect; nearly all actives have a fitted effect of over 40% in size
Target sequence (Q9NUW8 whole entry, looked up): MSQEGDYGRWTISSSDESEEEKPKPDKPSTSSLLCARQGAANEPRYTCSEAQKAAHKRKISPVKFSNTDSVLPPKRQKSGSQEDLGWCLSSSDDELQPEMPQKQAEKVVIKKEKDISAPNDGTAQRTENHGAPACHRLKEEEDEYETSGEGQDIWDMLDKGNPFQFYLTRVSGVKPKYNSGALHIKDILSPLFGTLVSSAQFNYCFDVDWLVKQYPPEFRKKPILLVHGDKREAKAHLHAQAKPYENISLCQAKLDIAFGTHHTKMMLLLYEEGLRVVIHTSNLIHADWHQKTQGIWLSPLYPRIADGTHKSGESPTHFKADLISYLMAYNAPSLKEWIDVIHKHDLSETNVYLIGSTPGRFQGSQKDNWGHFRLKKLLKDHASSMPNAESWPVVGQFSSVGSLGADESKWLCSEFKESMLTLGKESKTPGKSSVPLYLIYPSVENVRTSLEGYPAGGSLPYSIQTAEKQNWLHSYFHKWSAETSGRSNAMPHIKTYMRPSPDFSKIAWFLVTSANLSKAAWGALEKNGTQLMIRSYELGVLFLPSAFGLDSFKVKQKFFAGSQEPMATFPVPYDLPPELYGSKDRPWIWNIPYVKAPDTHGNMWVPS
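Recombinant human Tdp1 (E. coli-expressed, 1 nM final) preincubated with compounds 15 min at room temperature, then 5'-biotin/3'-phosphotyrosine-FITC DNA substrate (15 nM final) added for 5 min. AlphaScreen beads (10 ug/ml final) added 10 min; cleavage lowers signal.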
An asterisk follows results filed as active; [ ] = remark or other dose. Only some compounds are listed: those with a hit (about 19% of all), similar ones and a draw of the others. Unless noted, the call rests on the fitted dose curve; in most records, active means well fitted curve in the direction sought with a large enough effect; inconclusive means small, poorly fitted or top-dose-only effect, or another doubt; inactive means no such curve, though single readings can be large; an effect the other way counts as inactive or inconclusive.

`N#CC1C(=N)Cc2ccccc2-c2ccccc21` (configuration not stated) gave HepG2 viability -30.2%, IL-1B inflam inh -16.6, TGFb inhibitor 0.0%, TDP1 cell CPT inconclusive and TDP1 cell noCPT 20.6µM*.
`CC(=O)Nc1cccc(NC(=O)CSc2ncc(C(=O)Nc3ccc(F)cc3)c(=O)n2C)c1` gave HepG2 viability -0.1%, IL-1B inflam inh -99.9*, TGFb inhibitor -8.9%, TDP1 cell CPT 14.6µM*, TDP1 cell noCPT 11.6µM* and TDP1 inh -13.4%.
For CN(C)c1ncc2nc(-c3cccs3)c(=O)n(-c3ccccc3)c2n1 the results were TDP1 cell CPT -0.4% and TDP1 cell noCPT 23.9%.
Screening CCOc1ccc(-c2cc(C(=O)N3CCN(c4ccc(C)cc4)C(C)C3)c3ccccc3n2)cc1 (configuration not stated) returned HepG2 viability -16.9%, TGFb inhibitor inconclusive, TDP1 cell CPT 20.6µM*, TDP1 cell noCPT 23.1µM* and TDP1 inh 7.8%.
`CC(=O)N1N=C(c2ccccc2)OC12CCCC2` gave HepG2 viability -1.0%, IL-1B inflam inh 0.0, TGFb inhibitor -0.4%, TDP1 cell CPT -2.6%, TDP1 cell noCPT -9.9% and TDP1 inh -6.0%.
`COc1ccc(/C=C/C(=O)Nc2ccccc2F)cc1S(=O)(=O)N1CCOCC1` gave HepG2 viability -24.9%, IL-1B inflam inh -87.9*, TGFb inhibitor -15.9%, TDP1 cell CPT inconclusive, TDP1 cell noCPT -17.1% and TDP1 inh 0.5%.
Screening Cc1ccc(-n2c(SCC(=O)N3CC(=O)Nc4ccccc43)nc3ccccc3c2=O)cc1C returned HepG2 viability -21.8%, IL-1B inflam inh 0.0, TGFb inhibitor -2.5%, TDP1 cell CPT inconclusive, TDP1 cell noCPT -24.7% and TDP1 inh -0.6%.
For CCC(CC)C(=O)Nc1ccc2nc(SCC(=O)N3c4ccccc4CC3C)sc2c1 (configuration not stated) the results were HepG2 viability 2.5%, TGFb inhibitor 21.2%, TDP1 cell CPT 11.6µM*, TDP1 cell noCPT 16.4µM* and TDP1 inh 0.5%.
For CCCCCCCC1=Cc2ccc(F)cc2C(C(C(C)=O)C(=O)OC)N1C(=O)OC (configuration not stated) the results were TDP1 inh 3.7%.
Screening Cc1ccn2c(=O)c(C(=O)NCCc3ccccc3)c(O)nc2c1 returned HepG2 viability -6.2%, TGFb inhibitor -1.2%, TDP1 cell CPT inconclusive, TDP1 cell noCPT 23.1µM* and TDP1 inh 4.9%.
`CCOc1ccc(C(=O)NCC(c2ccco2)S(=O)(=O)c2ccc(C)cc2)cc1` (configuration not stated) gave HepG2 viability -20.1%, TGFb inhibitor -1.7%, TDP1 cell CPT inconclusive, TDP1 cell noCPT inconclusive and TDP1 inh 0.0%.
For CC(=O)C1=CCC(c2ccccc2F)N(S(=O)(=O)c2ccc(C)cc2)C1 (configuration not stated) the results were HepG2 viability 4.3%, IL-1B inflam inh inconclusive, TGFb inhibitor -9.9%, TDP1 cell CPT inconclusive and TDP1 cell noCPT inconclusive.
Cc1onc(-c2ccccc2)c1C(=O)OCC(=O)Nc1ccccc1Cl was read as HepG2 viability -15.6%, IL-1B inflam inh -1.0, TGFb inhibitor -11.8%, TDP1 cell CPT inconclusive and TDP1 cell noCPT 18.4µM*.
`C[C@@H](C(=O)NC1CCCCC1)N1C(=O)N2CCc3c([nH]c4ccccc34)[C@@]2(C)C1=O` gave HepG2 viability -28.7%, IL-1B inflam inh 6.3, TGFb inhibitor -17.8%, TDP1 cell CPT inconclusive and TDP1 cell noCPT inconclusive.
COc1ccc(CC(=O)NCCc2sc(-c3ccc(Cl)cc3)nc2C)cc1OC was read as HepG2 viability -20.8%, TGFb inhibitor 7.94µM*, TDP1 cell CPT inconclusive, TDP1 cell noCPT 20.6µM* and TDP1 inh -0.6%.
For COCC(C)NC(=O)CCS(=O)(=O)c1nc(-c2ccc(OC)cc2)cc(C(F)(F)F)n1 (configuration not stated) the results were HepG2 viability -109.6%, IL-1B inflam inh -102.3*, TGFb inhibitor 11.2µM*, TDP1 cell CPT 4.11µM*, TDP1 cell noCPT 4.61µM* and TDP1 inh 7.8%.
For CCOC(=O)CN1C(=O)NC2(CCCc3ccccc32)C1=O (configuration not stated) the results were HepG2 viability 2.2%, IL-1B inflam inh 17.9, TGFb inhibitor -0.2%, TDP1 cell CPT 5.4% and TDP1 cell noCPT 2.4%.
`CCCN(CCC)C(=O)Cc1coc2ccc3ccccc3c12` gave HepG2 viability -18.0%, IL-1B inflam inh -1.8, TGFb inhibitor -16.3%, TDP1 cell CPT inconclusive, TDP1 cell noCPT 18.4µM* and TDP1 inh 2.3%.
COc1cccc(NC(=O)/C=C/c2ccc(S(=O)(=O)N3CCOCC3)cc2)c1 was read as HepG2 viability -18.8%, IL-1B inflam inh -8.4, TGFb inhibitor -8.6%, TDP1 cell CPT 18.4µM*, TDP1 cell noCPT inconclusive and TDP1 inh 4.1%.
For CCOC(=O)c1cc(CC)sc1NC(=O)COc1ccccc1C the results were HepG2 viability -14.1%, TGFb inhibitor -9.0%, TDP1 cell CPT 7.9%, TDP1 cell noCPT 2.1% and TDP1 inh -4.0%[12.3 µM].
Screening COc1ccccc1CNC(=O)c1cnc2sc(N3CCCCCC3)nn2c1=O returned HepG2 viability -34.2%, TGFb inhibitor -20.6%, TDP1 cell CPT 16.4µM*, TDP1 cell noCPT 20.6µM* and TDP1 inh 8.4%.
CCOC(=O)C1CCCN(Cc2c(C(=O)N3CCOCC3)nc3ccccn23)C1 (configuration not stated) was read as HepG2 viability 1.0%, IL-1B inflam inh -67.7*, TGFb inhibitor 1.8%, TDP1 cell CPT 1.4%, TDP1 cell noCPT -8.0% and TDP1 inh -2.7%.

High-throughput results deposited in PubChem by National Center for Advancing Translational Sciences (NCATS).
